This passage reports inhibition results from PubChem BioAssay AID449762 (Southern Research Specialized Biocontainment Screening …, 2010).

Values joined by “and” are separate entries in the source; they are usually repeats but may differ in a detail not shown here. Identical values can stand only once. The whole screen tested about 330,000 compounds, of which about 1,900 (0.58%) were called active. About 4% were inconclusive and are not listed. These entries were drawn from the full list. Results with a measured potency or affinity are listed apart. A number with no mark means an inactive call. Cut-off read from the data, not from the text of the source: inconclusive = inhibition above about 70% without an active follow-up result; inactive = below that.

This experiment can be described thus: M. tuberculosis growth inhibition, HTS (AID 449762).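 Note: bacterial growth assessed after seven days of incubation.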 The settings on record: M. tuberculosis H37Rv growth inhibition, 7H9 media; at 25 µM; active compounds read high.
By inhibition is commonly meant the change of the read-out against control, counted positive when it falls. Consider `C=CCn1c(SCC(=O)N(CC)CC)nc(O)cc1=O`, for which the inhibition is 1.96%.
In the case of `COc1cccc(/C=N/NC(=O)CNC(=O)/C=C\c2ccccc2)c1O`, the inhibition is 0.24%.
The result for `O=C(Nc1ccccc1Cl)c1ccc(Cl)cc1Cl` reads 64.5%; that for `O=C(O)CCCCCN1C(=O)CSC1=S`, -1.88%; that for `O=C(O)CN1C(=O)CSC1=S`, 3.79%.
In the case of `O=C(CN1CCN(Cc2ccccc2F)C1=O)NCC1CCCO1` (stereo unspecified), the inhibition was 1.03%.
Then `O=C(CCc1c[nH]c2ccccc12)OCC(=O)N1CCN(S(=O)(=O)c2ccccc2)CC1`, with 43.2%; and `Cc1ccc(S(=O)(=O)N2CCN(C(=O)CCc3c[nH]c4ccccc34)CC2)cc1`, with -4.25%.
On to `COc1cc(CNC(C)c2ccccc2)c(Br)cc1OCC(N)=O` (stereo unspecified), for which the inhibition was -3.38%.
In the case of `c1ccc(-c2cn3c(n2)SCC3)cc1`, the inhibition is -1.11%.
The result for `Oc1ccc(-c2cn3c(n2)SCC3)cc1` reads -2.38%; that for `COc1ccc(NC(=O)c2cc(-c3ccc(C)cc3)on2)cc1OC`, -6.33%.
For the compound `COc1cc2c(cc1OC)C(C1C(=O)CCCC1=O)N(C(=O)CCl)CC2` (stereo unspecified), the inhibition was 2.64%.
On to `COc1cc2c(cc1OC)C(c1cc(Br)ccc1O)N(C(C)=O)CC2` (stereo unspecified), for which the inhibition is -0.81%.
Then `Cc1ccc(S(=O)(=O)N2[C@@H](c3ccc(Br)cc3)C(C(=O)O)=CC[C@H]2c2ccc3c(c2)OCO3)cc1`, with 3.53%.
The result for `CCOC(=O)c1cnc(SC2CC(=O)N(c3ccc(C)cc3)C2=O)nc1N` (stereo unspecified) reads -12.6%.
Regarding `CCOC(=O)c1cnc(SC2CC(=O)N(c3ccccc3)C2=O)nc1N` (stereo unspecified), the inhibition was -5.11%.
With `CC(C)(C)OC(=O)C[C@H]1C/C=C\C[C@H](CC(=O)NCCO)C(=O)N2CCC[C@@H]2COC1=O`, the inhibition was 2.79%.
Then `CSc1ccc(CN2CCC(CO)(Cc3ccc(Cl)cc3)CC2)cc1`, with 2.5%; and `CNC(=O)NC(=O)COC(=O)CCc1nc(=O)c2ccccc2n1C`, with 2.07%; and `Cn1nnnc1Sc1ncnc2scc(-c3cccc4ccccc34)c12`, with 61.1%.
The result for `Cn1nnnc1Sc1ncnc2scc(-c3ccccc3)c12` reads 15.1%; that for `COc1cc(C(=O)Nc2cccc(-n3cnnn3)c2)cc(OC)c1OC`, -9.02%.
For `Cc1ccc(-c2nn(-c3ccccc3)cc2C=C2C(=O)CC(C)(C)CC2=O)cc1`, the inhibition was 28.4%.
For the compound `CC1(C)CC(=O)C(=Cc2cn(-c3ccccc3)nc2-c2ccccc2)C(=O)C1`, the inhibition was 14.4%.
In the case of `CC1C=CCC2C(=O)N(c3cccc(C(=O)NCc4ccccc4)c3)C(=O)C12` (stereo unspecified), the inhibition is 0.47%.
Regarding `COc1ccc(-c2cn3cc(Cl)ccc3n2)cc1OC`, the inhibition is 35.8%.
Take `COc1ccc(-c2cn3cc(C)ccc3n2)cc1OC`: the inhibition is -0.94%.
As to `Cc1ccc(CN(C)C(=O)C2CCC(=O)N(C3CCCCCC3)C2)cc1` (stereo unspecified), the inhibition is 0.77%.
The result for `OCCC1CN(Cc2cccn2-c2cccnc2)CCN1C1CCCCC1` (stereo unspecified) reads -3.37%; that for `CO/N=C/NC(=O)NOCc1c(Cl)cccc1Cl`, -5.31%; that for `NC(=O)NOCc1c(Cl)cccc1Cl`, -2.55%.
Consider `CN(C(=O)c1ccc2nc(N)sc2c1)c1ccccc1`, for which the inhibition is -7.17%.
`COc1ccc(NC(=O)/C(=C\c2cccs2)NC(=O)c2ccco2)cc1`: the inhibition is 6.87%.
With `CCOC(=O)N1CCN(C(=O)CCCN2C(=O)CSc3nc(C)cc(C)c32)CC1`, the inhibition is 0.43%.
In the case of `COc1ccc(CS(=O)(=O)/C(Cl)=C(/Cl)C(=O)Nc2ccc(OC)nc2)cc1`, the inhibition was 35%.
The result for `COc1ccc(NC(=O)CCl)cn1` reads 55.6%; that for `COc1ccc(S(=O)(=O)N2CCOCC2)cc1NC(=O)CCCOc1ccc(Cl)cc1C`, -8.9%; that for `COc1ccc(-n2c(-c3ccc(Cl)cc3)c[n+]3c2CCCCC3)cc1`, -4.69%.
As for `COc1ccccc1-n1c(-c2ccccc2)c[n+]2c1CCc1ccccc1-2`, the inhibition is 10.8% and 4.8%.
With `O=c1cccc2n1C[C@@H]1C[C@@H]2CN(CC(O)c2ccc([N+](=O)[O-])cc2)C1` (stereo partly specified), the inhibition is 9.8%.
Consider `COc1ccccc1C(=O)COC(=O)c1cc([N+](=O)[O-])ccc1N1CCOCC1`, for which the inhibition is 32.4%.
With `Cc1ccccc1Nc1c(-c2ccccn2)nc2c(C)cccn12`, the inhibition is 1.32%.
The result for `Cc1cccn2c(Nc3ccccc3)c(-c3ccccn3)nc12` reads 67.1%; that for `CCN(CC)C(=O)CSc1nnc(-c2ccc(S(=O)(=O)NCc3ccccc3Cl)cc2)o1`, 5.34%; that for `COc1ccccc1-c1nnc(SCC(=O)Nc2ccc(Cl)cc2Cl)o1`, -3.38%.
Turning to `CCN(CC)C(=O)CSc1nnc(-c2c[nH]c3ccccc23)o1`, the inhibition was 1.41%.
Take `Cc1ccc(C(=O)CSc2nnc(-c3c[nH]c4ccccc34)o2)cc1`: the inhibition is 0.92%.
Take `CCSc1nnc(-c2ccc(S(=O)(=O)NCc3cccs3)cc2)o1`: the inhibition is -2.17%.
For the compound `CSc1nnc(-c2ccc(Cl)cc2Cl)o1`, the inhibition was 26.3%.
For the compound `C/C(=N\O)c1noc(C)c1C(=O)Nc1nccs1`, the inhibition was -2.68%.
The result for `O=S(=O)(c1cccc(-c2cn3ccccc3n2)c1)N1CCCCC1` reads 0.63%.
Regarding `CCOC(=O)[C@H]1NN=C(C(=O)OC)[C@@H]1c1ccccc1`, the inhibition was -5.97%.
On to `COCCOC(=O)N/C=C\c1nc2ccccc2c(=O)[nH]1`, for which the inhibition is -1.7%.
As for `COc1ccc(C2C(C(=O)N3CCN(C)CC3)c3cc(OC)c(OC)cc3C(=O)N2C)cc1` (stereo unspecified), the inhibition is 11%.
Regarding `CC(=O)c1ccc(NC(=O)C(C)O/N=C(\N)c2ccccc2)cc1` (stereo unspecified), the inhibition is 1.95%.
As to `CCCc1ccc(-c2cc(C(=O)NC3=NCCS3)c3ccccc3n2)cc1`, the inhibition is -0.06%.
`CC1CCCC(NC(=O)COC(=O)c2ccc(S(=O)(=O)N3CCOCC3)cc2)C1C` (stereo unspecified): the inhibition was -1.74%.
For `Cc1ccc(C(=O)NNC(=O)c2csc(N3CCOCC3)n2)o1`, the inhibition is 0.22%.
Consider `Cc1nn(-c2ccc(F)cc2F)c2c1-c1nc(N3CCCC3)ncc1CC2`, for which the inhibition is 69.4%.
The result for `Cc1nn(-c2ccccn2)c2c1-c1nc(N)ncc1CC2` reads 0.53%; that for `CCO/C=N/Nc1nc(C(F)(F)F)nc2c1cnn2Cc1ccccc1`, 60.4%.
The result for `COc1ccc(OC)c(NC(=O)c2ccc(OCC(=O)N3CCOCC3)c(OC)c2)c1` reads 1.16%; that for `CN(Cc1ccccc1)c1nc(CN2CCOCC2)nc2scc(-c3ccccc3)c12`, 5.04%.
In the case of `CCNc1nc(CN2CCCCC2)nc2scc(-c3ccccc3)c12`, the inhibition is 40.7%.
For the compound `Cc1ccc(NC(=O)NCc2nc3ccccc3n2C)cc1`, the inhibition was -2.85%.
The result for `O=C(Nc1ccccc1[N+](=O)[O-])C1=C(O)CCn2c1nc1ccccc12` reads -3.87%.
For `COC(=O)CN1C(=O)N(c2ccccc2)C(N(O)C(=O)Nc2ccccc2)C1(C)C` (stereo unspecified), the inhibition was 2.21%.
`COc1ccc(Nc2nc(N3CCN(C)CC3)nc3ccccc23)c(OC)c1`: the inhibition is -4.21%.
The result for `COc1ccc(Nc2nc(N3CCN(S(C)(=O)=O)CC3)nc3ccccc23)c(OC)c1` reads 2.78%; that for `C=CCNC(=O)CN1C2CCCC1CC(NC(=O)c1ccccc1C)C2` (stereo unspecified), -6.37%; that for `O=C(COC(=O)c1ccccc1N1C(=O)C2C3CCC(C3)C2C1=O)c1ccccc1` (stereo unspecified), -3.76%.
For the compound `COc1cc([N+](=O)[O-])ccc1NC(=O)CN1CCc2cc(OC)c(OC)cc2C1`, the inhibition is 6.98%.
Consider `CCOC(=O)C(NCCCCl)c1ccccc1` (stereo unspecified), for which the inhibition is 0.32%.
Take `COc1ccccc1OCCOCCN1CCCC1`: the inhibition is -4.15%.
Then `COc1ccccc1OCCCCN1CCCCC1`, with 2.93%; and `CCCc1cc(NC(=O)COC(=O)c2ccc(O)cc2O)n(-c2ccccc2)n1`, with -2.82%; and `CCCc1cc(NC(=O)COC(=O)c2nccnc2N)n(-c2ccccc2)n1`, with 50.9%.
Regarding `C=CCNC(=S)NNC(=O)CCC(O)COCCC(C)C` (stereo unspecified), the inhibition is 1.2%.
With `CCOC(=O)N1CCC(NC(=O)c2cc(COc3ccccc3SC)on2)CC1`, the inhibition was 1.54%.
As for `COc1cc(/C=C2/C(=O)N(c3ccc(C)c(C)c3)N=C2C)cc([N+](=O)[O-])c1O`, the inhibition is -4.94%.
Regarding `CC1=NN(c2cccc(C(=O)O)c2)C(=O)/C1=C\C=C\c1ccco1`, the inhibition is -4.32%.
Turning to `Cc1nn(C)c(C)c1CNC(=O)Nc1cccc(Cl)c1C`, the inhibition was -2.03%.
Turning to `Cc1ccc([N+](=O)[O-])c(NC2OC(CO)C(O)C2O)c1` (stereo unspecified), the inhibition is -2.66%.
Take `COc1ccc(C2CC(c3ccc(Br)cc3)=NN2C(=O)c2cccnc2)cc1` (stereo unspecified): the inhibition was 47.5%.
On to `N#CCc1nc2ccc(S(=O)(=O)N3CCOCC3)cc2s1`, for which the inhibition is -0.38%.
As for `Cc1ccccc1CN1CCCN(Cc2ccc(Cl)cc2)S1(=O)=O`, the inhibition is 2.25%.
Regarding `CCOC(=O)c1c(NC(=O)CCCC(=O)O)sc2c1CCC2`, the inhibition is 1.76%.
Then `CCOC(=O)c1c(NC(C)=O)sc2c1CCC(C=O)=C2Sc1ccccc1`, with 6.72%; and `COc1cccc(Cn2c(=O)ccc3ccccc32)c1`, with 7.74%.
Then `O=C(Nc1ccc(Oc2cccc(C(F)(F)F)c2)nc1)c1ccccc1`, with 14%; and `Cc1ccc(C(=O)Nc2ccc(Oc3cccc(C(F)(F)F)c3)nc2)cc1`, with 3.4%; and `O=C1CN=CN=CN1c1ccc(Cl)cc1Cl`, with 10.8%.
In the case of `CCOC(=O)N1CCN(C(=O)C2CCC(=O)N(CCCc3ccccc3)C2)CC1` (stereo unspecified), the inhibition was -4.71%.
Take `Cc1cc(C)n(-c2nc3ccccc3c(=O)n2OCC(N)=O)n1`: the inhibition was 13.1%.
Then `Cc1cc(CC(C)C)n(-c2nc3ccccc3c(=O)n2OCc2ccccc2)n1`, with 58.9%.
